Data from PubChem BioAssay (Tox21).
Unmarked numbers belong to inactive results. Records with an inconclusive call do not appear. A call without a number means that no potency is given here. Activity calls are given as the source filed them. Unless noted, calls follow the shape of the dose curve; as a rule, active = well fitted curve in the direction sought with a large enough effect in the repeat runs; inconclusive = weak or mixed curves; inactive = no such curve, though single readings can be large; an effect the other way counts as inactive or inconclusive.

Legend:
[1] = qHTS assay to identify small molecule agonists of the estrogen receptor alpha (ER-alpha) signaling pathway in the presence of an antagonist - cell viability counter screen (AID 1259386);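 also: series mostly up to about 92 µM; cells exposed to compounds for 22 h at 37 °C before the viability read; nearly all actives have a fitted effect of over 30% in size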
Method in brief: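 ICI-182,780 at 10.0nM final accompanies the compound titration (15 concentrations, 22hr, 37C) on VM7Luc4E2 cells. The CellTiter-Fluor fluorescence readout runs in the same wells as the luciferase assay.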

[2] = target: Progesterone receptor (Homo sapiens) (UniProt P06401); test: qHTS assay to identify small molecule antagonists of the progesterone receptor (PR) signaling pathway (AID 1346795; active = well fitted inhibition curve with a large enough effect in the signal ratio in the repeat runs, not every such curve was filed as active; the % refers to the signal ratio; also: potency is read from the fitted curve at half-maximal effect)
Sequence of Progesterone receptor (Homo sapiens) (P06401 whole entry, looked up): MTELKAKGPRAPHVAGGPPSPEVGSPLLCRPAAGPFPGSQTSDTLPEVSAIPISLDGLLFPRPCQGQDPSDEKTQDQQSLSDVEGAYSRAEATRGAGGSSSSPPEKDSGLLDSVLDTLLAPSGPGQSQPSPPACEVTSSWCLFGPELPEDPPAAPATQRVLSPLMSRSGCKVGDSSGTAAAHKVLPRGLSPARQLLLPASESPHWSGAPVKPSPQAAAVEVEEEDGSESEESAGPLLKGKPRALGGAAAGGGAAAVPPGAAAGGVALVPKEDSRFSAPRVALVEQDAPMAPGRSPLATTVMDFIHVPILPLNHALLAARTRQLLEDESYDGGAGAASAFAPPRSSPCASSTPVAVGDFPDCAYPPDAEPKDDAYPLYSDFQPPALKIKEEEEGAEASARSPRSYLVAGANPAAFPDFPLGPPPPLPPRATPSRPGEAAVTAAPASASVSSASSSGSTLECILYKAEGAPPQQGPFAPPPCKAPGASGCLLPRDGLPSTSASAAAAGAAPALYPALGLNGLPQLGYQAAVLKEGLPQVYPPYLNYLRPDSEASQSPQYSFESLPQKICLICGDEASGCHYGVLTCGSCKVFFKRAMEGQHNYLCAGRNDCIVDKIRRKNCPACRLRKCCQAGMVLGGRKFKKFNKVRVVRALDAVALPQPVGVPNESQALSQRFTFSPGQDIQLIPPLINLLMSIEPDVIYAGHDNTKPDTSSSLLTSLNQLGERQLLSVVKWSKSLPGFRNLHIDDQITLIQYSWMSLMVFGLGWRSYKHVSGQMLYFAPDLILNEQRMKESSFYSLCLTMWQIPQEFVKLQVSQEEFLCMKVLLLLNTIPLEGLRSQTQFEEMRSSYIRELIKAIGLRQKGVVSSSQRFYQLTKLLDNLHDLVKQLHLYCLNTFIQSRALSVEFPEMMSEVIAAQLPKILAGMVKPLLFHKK
Method in brief: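 Screening used a GripTite HEK293T line with PR-responsive UAS-beta-lactamase. Cells were challenged with compound in the presence of 1 nM R5020 final for 16 hr at 37C; B/G FRET substrate, 2 hr room temperature, fluorescence.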

[3] = qHTS assay to identify small molecule antagonists of the progesterone receptor (PR) signaling pathway - cell viability counter screen (AID 1346798); also: series mostly up to about 92 µM; nearly all actives have a fitted effect of over 50% in size
Method in brief: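 Measures cytotoxicity in parallel with the PR antagonist reporter read: HEK293T PR-UAS-bla cells get compound and R5020 for 16 hr, and remaining viable cells are quantified by CellTiter-Glo luminescence.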

[4] = qHTS assay to identify small molecule agonists of the progesterone receptor (PR) signaling pathway - cell viability counter screen (AID 1346799; calls by dose curve; also: nearly all actives have a fitted effect of over 45% in size)
Method in brief: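 Using the same plates as the PR reporter screen, HEK293T PR-UAS-bla cells received compounds for 16 hr at 37C and were then lysed with CellTiter-Glo; luminescence was read 30 min later at room temperature.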

[5] = qHTS assay to identify small molecule antagonists of the TGF-beta/Smad signaling pathway - cell viability counter screen (AID 1346824); also: nearly all actives have a fitted effect of over 50% in size
Method in brief: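 SBE-bla HEK 293T cells, incubated overnight, then compound plus 0.25 ng/mL TGF-beta1 (stock added) for 5 hr at 37 C. Viability was read in the same wells by CellTiter-Glo luminescence after 30 min at room temperature.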

[6] = qHTS assay to identify small molecule agonists of the TGF-beta/Smad signaling pathway - cell viability counter screen (AID 1346829); also: top concentration of the series differs between compounds; nearly all actives have a fitted effect of over 45% in size
Method in brief: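 SBE-bla HEK 293T cells plated overnight, compound exposure 5 hr at 37 C. Viability read in the same wells by CellTiter-Glo luminescence after 30 min at room temperature, following the beta-lactamase read.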

[7] = qHTS assay to identify small molecule agonists of the TGF-beta/Smad signaling pathway (AID 1346859; active = well fitted activation curve with a large enough effect in the signal ratio in the repeat runs, not every such curve was filed as active; the % refers to the signal ratio; also: series mostly up to about 77 µM)
Method in brief: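 Beta-lactamase reporter activity downstream of Smad binding elements was measured in stably transfected HEK 293T cells; compounds were incubated for 5 hr, substrate for 2 hr at room temperature.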

[8] = target: Thyrotropin-releasing hormone receptor (Homo sapiens) (UniProt P34981); test: qHTS assay to identify small molecule antagonists of the thyrotropin-releasing hormone receptor (TRHR) signaling pathway (AID 1346877; active = well fitted inhibition curve with a large enough effect in the repeat runs, not every such curve was filed as active; also: series mostly up to about 51 µM)
Sequence of Thyrotropin-releasing hormone receptor (Homo sapiens) (P34981 whole entry, looked up): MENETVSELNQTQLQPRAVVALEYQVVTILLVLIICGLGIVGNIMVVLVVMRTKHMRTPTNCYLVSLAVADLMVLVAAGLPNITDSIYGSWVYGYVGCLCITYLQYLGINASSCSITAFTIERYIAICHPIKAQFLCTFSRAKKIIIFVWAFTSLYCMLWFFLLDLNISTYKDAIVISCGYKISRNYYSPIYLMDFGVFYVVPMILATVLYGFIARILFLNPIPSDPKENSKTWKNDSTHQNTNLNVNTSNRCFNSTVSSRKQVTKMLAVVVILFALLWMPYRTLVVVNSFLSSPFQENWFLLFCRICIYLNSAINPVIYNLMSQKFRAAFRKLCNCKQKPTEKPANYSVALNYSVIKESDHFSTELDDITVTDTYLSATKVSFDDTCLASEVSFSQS
Method in brief: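 Screening used HEK293 cells engineered with TRHR, with a brief 5 min room-temperature compound exposure preceding addition of TRH to 1 nM. The read-out was kinetic calcium-dye fluorescence, concentration-response from 15 doses in triplicate.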

[9] = target: Thyrotropin-releasing hormone receptor (Homo sapiens) (UniProt P34981); test: qHTS assay to identify small molecule agonists of the thyrotropin-releasing hormone receptor (TRHR) signaling pathway (AID 1346891; calls by dose curve;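 also: HEK293 cells expressing TRHR with calcium dye readout; series mostly up to about 58 µM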)
Method in brief: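 Overnight-plated (18 h, 37 °C, 5% CO2) TRHR-Hek293 cells; 2 h calcium dye at 37 °C; compound in DMSO; 3-min kinetic fluorescence read.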

[10] = Human pregnane X receptor (PXR) small molecule agonists, qHTS cell viability counter screen (AID 1346977); also: nearly all actives have a fitted effect of over 50% in size; also: potency is read from the fitted curve at half-maximal effect
Method in brief: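 After a 5hr pre-incubation, PXR-Luc HepG2 cells received compounds plus positive control in DMSO and were kept 24hr at 37C. Cell viability was quantified by fluorescence from CellTiter-Fluor added for the final hour.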

[11] = Caspase-3/7 induction in HepG2 cells by small molecules, qHTS assay (AID 1346978); also: nearly all actives have a fitted effect of over 15% in size
Method in brief: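 Wild-type HepG2 cells, 2,000/well, settled 5 hr at 37 C and 5% CO2, then compound-treated for 17 hr; caspase-3/7 activity read by luminescent Caspase-Glo 3/7 after 30 min at room temperature.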

[12] = Caspase-3/7 induction in CHO-K1 cells by small molecules, qHTS cell viability counter screen (AID 1346979); also: nearly all actives have a fitted effect of over 35% in size; also: potency is read from the fitted curve at half-maximal effect
Method in brief: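 Multiplexed with Caspase-Glo 3/7 in CHO-K1 cells, this counter screen added CellTiter-Fluor after 16hr of compound exposure and recorded fluorescence 1hr later.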

[13] = Caspase-3/7 induction in CHO-K1 cells by small molecules, qHTS assay (AID 1346980); also: nearly all actives have a fitted effect of over 15% in size
Method in brief: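 Wild-type CHO-K1 cells exposed to compounds for 17hr at 37 C, 5% CO2. Caspase-3/7 activity then measured by Caspase-Glo 3/7 luminescence after 30min at room temperature.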

[14] = Caspase-3/7 induction in HepG2 cells by small molecules, qHTS cell viability counter screen (AID 1346981); also: nearly all actives have a fitted effect of over 30% in size; also: potency is read from the fitted curve at half-maximal effect
Method in brief: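 Multiplexed with the caspase-3/7 assay: HepG2 cells, 16 hr compound treatment, CellTiter-Fluor viability detection by fluorescence.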

[15] = target: Nuclear receptor subfamily 1 group I member 2 (Homo sapiens) (UniProt O75469); test: Human pregnane X receptor (PXR) small molecule agonists, qHTS assay (AID 1346982); also: nearly all actives have a fitted effect of over 35% in size; also: potency is read from the fitted curve at half-maximal effect
Sequence of Nuclear receptor subfamily 1 group I member 2 (Homo sapiens) (O75469 whole entry, looked up): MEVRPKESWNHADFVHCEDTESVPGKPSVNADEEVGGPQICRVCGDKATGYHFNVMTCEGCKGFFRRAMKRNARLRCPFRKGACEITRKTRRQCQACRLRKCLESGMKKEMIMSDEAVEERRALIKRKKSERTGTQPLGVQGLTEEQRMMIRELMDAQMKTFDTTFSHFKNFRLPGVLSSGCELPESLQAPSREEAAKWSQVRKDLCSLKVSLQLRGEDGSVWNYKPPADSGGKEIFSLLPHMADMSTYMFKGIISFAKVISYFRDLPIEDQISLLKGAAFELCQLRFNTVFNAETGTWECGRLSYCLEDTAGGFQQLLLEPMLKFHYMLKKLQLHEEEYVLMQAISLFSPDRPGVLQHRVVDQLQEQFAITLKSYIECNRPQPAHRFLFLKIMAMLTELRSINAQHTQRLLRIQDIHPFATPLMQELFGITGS
Method in brief: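 We seeded PXR-Luc HepG2 cells in assay medium containing 5% charcoal-stripped FBS, added compounds 5 hr later, incubated 24 hr, and read luminescence with ONE-Glo reagent.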

[16] = target: Cytochrome P450 2D6 (Homo sapiens) (UniProt P10635); test: Cytochrome P450 Family 2 Subfamily D Member 6 (CYP2D6) small molecule antagonists: luciferase reporter qHTS assay (AID 1671196); also: nearly all actives have a fitted effect of over 50% in size; also: potency is read from the fitted curve at half-maximal effect
Sequence of Cytochrome P450 2D6 (Homo sapiens) (P10635 whole entry, looked up): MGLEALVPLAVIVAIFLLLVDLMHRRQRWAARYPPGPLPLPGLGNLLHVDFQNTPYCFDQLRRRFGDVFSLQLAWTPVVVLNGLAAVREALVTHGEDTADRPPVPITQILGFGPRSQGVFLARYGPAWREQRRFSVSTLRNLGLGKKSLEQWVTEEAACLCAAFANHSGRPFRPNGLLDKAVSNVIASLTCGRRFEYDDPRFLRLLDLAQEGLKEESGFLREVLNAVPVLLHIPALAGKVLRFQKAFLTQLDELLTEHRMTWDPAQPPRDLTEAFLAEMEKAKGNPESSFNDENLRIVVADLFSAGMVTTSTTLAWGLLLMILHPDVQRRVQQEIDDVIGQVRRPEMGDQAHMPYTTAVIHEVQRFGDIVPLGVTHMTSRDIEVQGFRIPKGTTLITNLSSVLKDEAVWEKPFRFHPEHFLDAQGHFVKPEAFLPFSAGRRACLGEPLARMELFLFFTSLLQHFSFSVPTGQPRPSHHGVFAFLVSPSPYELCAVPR
Method in brief: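 Luminescence (RLU), read 20 min after detection reagent, indicated CYP2D6 conversion of proluciferin to luciferin during a 1 h NADPH-dependent reaction at room temperature.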

[17] = target: Nuclear receptor subfamily 1 group I member 2 (Homo sapiens) (UniProt O75469); test: CYP3A4 induction through human pregnane X receptor (PXR) by small molecules, qHTS assay (AID 1346984); also: nearly all actives have a fitted effect of over 40% in size
Method in brief: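 qHTS, concentration-response format: HepG2 DPX-2 line, PXR/CYP3A4-luc. Exposure 24 h, 37C. Substrate Luciferin-IPA 3uM final, 3 h. Detection One-Glo, 30 min RT.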

[18] = target: Nuclear receptor subfamily 1 group I member 2 (Homo sapiens) (UniProt O75469); test: Human pregnane X receptor (PXR) activation by small molecules, qHTS assay (AID 1346985); also: nearly all actives have a fitted effect of over 40% in size
Method in brief: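 DPX-2 cells (HepG2 co-transfected with a PXR response element and a CYP3A4-promoter luciferase construct) were seeded at 2,000 per well, rested 5 hr at 37C, then exposed to DMSO-dissolved compounds for 24 hr. Activation was read as luciferase luminescence.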

[19] = target: Progesterone receptor (Homo sapiens) (UniProt P06401); test: qHTS assay to identify small molecule agonists of the progesterone receptor (PR) signaling pathway (AID 1346784; calls by dose curve; also: nearly all actives have a fitted effect of over 30% in size)
Method in brief: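 Seed PR-UAS-bla HEK 293T cells (2% charcoal-stripped FBS), incubate 6 hr at 37C; add compounds in DMSO, 16 hr at 37C; add LiveBLAzer B/G substrate, 2 hr RT; read fluorescence intensity.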

[20] = target: Nuclear receptor subfamily 1 group I member 2 (Rattus norvegicus) (UniProt Q9R1A7); test: Rat pregnane X receptor (rPXR) activation by small molecules, qHTS assay (AID 1346983); details: rPXR luciferase reporter cells, One-Glo luminescence, 24 h; max activation: hits give high values; also: nearly all actives have a fitted effect of over 20% in size
Sequence of Nuclear receptor subfamily 1 group I member 2 (Rattus norvegicus) (Q9R1A7 whole entry, looked up): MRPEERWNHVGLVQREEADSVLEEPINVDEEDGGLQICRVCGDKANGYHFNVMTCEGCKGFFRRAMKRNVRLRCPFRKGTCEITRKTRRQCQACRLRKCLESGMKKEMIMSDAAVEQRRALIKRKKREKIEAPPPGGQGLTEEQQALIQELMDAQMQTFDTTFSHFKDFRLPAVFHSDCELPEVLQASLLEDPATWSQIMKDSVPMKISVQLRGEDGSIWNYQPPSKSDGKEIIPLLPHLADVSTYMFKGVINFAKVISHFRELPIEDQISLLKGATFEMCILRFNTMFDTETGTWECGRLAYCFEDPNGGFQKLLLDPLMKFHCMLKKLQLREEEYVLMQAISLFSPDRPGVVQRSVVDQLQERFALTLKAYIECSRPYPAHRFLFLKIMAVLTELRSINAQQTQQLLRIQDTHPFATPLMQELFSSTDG
Method in brief: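 Cell-based rPXR activation assay: rPXR cells, 2,000 per well, rested 5hr at 37 C, then exposed to compounds in DMSO for 24 hr at 37 C. Luciferase activity read by One-Glo luminescence after 30 min at room temperature.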

Structure (SMILES)	Potency [1]	Potency [2]	Potency [3]	Potency [4]	outcome [5]	outcome [6]	outcome [7]	outcome [8]	Potency [9]	Potency [10]	Potency [11]	Potency [12]	outcome [13]	Potency [14]	Potency [15]	Potency [16]	Potency [17]	Potency [18]	Potency [19]	max activation [20]
CCOC(=O)OCC	inactive	inactive	inactive	inactive	inactive	inactive	inactive	inactive	inactive	inactive	inactive	inactive	inactive	inactive	inactive	23.3 µM (active)	–	–	–	–
CC(C)C(OC(=O)c1ccccc1)C(C)(C)COC(=O)c1ccccc1 (stereo unspecified)	inactive	19.3 µM (active)	–	–	inactive	inactive	inactive	–	–	inactive	inactive	inactive	inactive	inactive	–	inactive	–	–	–	–
CCCCC(CC)C(=O)OCCOCCOCCOCCOC(=O)C(CC)CCCC (stereo unspecified)	inactive	inactive	inactive	inactive	inactive	–	inactive	inactive	inactive	inactive	inactive	inactive	inactive	inactive	–	inactive	–	–	–	–
CCCCC(=O)O[C@]1(C(=O)CO)CC[C@H]2[C@@H]3CCC4=CC(=O)CC[C@]4(C)[C@H]3[C@@H](O)C[C@@]21C	inactive	–	inactive	inactive	inactive	inactive	inactive	inactive	inactive	inactive	inactive	inactive	inactive	inactive	26.6 µM (active)	inactive	inactive	inactive	–	–
NC(=O)Nc1ccc(Cl)cc1	inactive	–	inactive	inactive	inactive	inactive	inactive	–	–	inactive	inactive	inactive	inactive	inactive	inactive	inactive	–	–	–	–
Cc1ccc(S(=O)(=O)NC2CCCCC2)cc1	–	27.1 µM (active)	–	–	inactive	–	inactive	–	inactive	inactive	inactive	–	inactive	inactive	27.1 µM (active)	inactive	–	–	inactive	–
CC(C)(CCl)c1ccccc1	–	inactive	inactive	inactive	inactive	–	inactive	inactive	inactive	inactive	inactive	inactive	inactive	inactive	inactive	inactive	–	–	inactive	–
ON(Cc1ccccc1)Cc1ccccc1	–	inactive	inactive	inactive	inactive	inactive	inactive	inactive	inactive	inactive	inactive	inactive	inactive	inactive	34.4 µM (active)	35.6 µM (active)	–	–	inactive	–
CC1CC(=O)NN=C1c1ccc(NCC(C)(C)NCC(O)COc2cc(Cl)ccc2C#N)cc1 (stereo unspecified)	–	inactive	inactive	inactive	inactive	–	inactive	–	inactive	–	inactive	inactive	inactive	inactive	26.6 µM (active)	5.49 µM (active)	–	–	inactive	–
CC(=O)Oc1ccc2c(c1)CC[C@@H]1[C@@H]2CC[C@]2(C)[C@@H](O)CC[C@@H]12	inactive	–	–	inactive	inactive	–	inactive	inactive	inactive	inactive	inactive	–	inactive	inactive	26.6 µM (active)	inactive	inactive	–	–	-1.91%
O=C(O)c1c(O)c(-c2ccccc2)nc2ccccc12	inactive	–	–	inactive	inactive	–	inactive	–	–	inactive	inactive	inactive	inactive	inactive	inactive	inactive	–	–	–	–
Cc1cc(C(=C2C=CC(=Nc3ccc(S(=O)(=O)O)cc3S(=O)(=O)O)C=C2)c2ccc(Nc3ccc(S(=O)(=O)O)cc3)cc2)ccc1N	–	inactive	inactive	inactive	inactive	inactive	inactive	inactive	inactive	inactive	inactive	inactive	inactive	–	inactive	–	–	–	inactive	–
CC(COc1ccc(C(C)(C)C)cc1)OS(=O)OCCCl (stereo unspecified)	inactive	–	–	–	inactive	–	inactive	inactive	inactive	12.3 µM (active)	inactive	10.9 µM (active)	inactive	15.4 µM (active)	9.74 µM (active)	inactive	–	–	–	–
OC(CCCN1CCCCC1)(c1ccccc1)c1ccccc1	–	inactive	inactive	inactive	inactive	inactive	inactive	–	inactive	–	inactive	inactive	inactive	inactive	inactive	0.11 µM (active)	–	–	inactive	–
C(=C\c1ccccc1)/CN1CCN(C(c2ccccc2)c2ccccc2)CC1	inactive	–	–	–	inactive	inactive	–	–	inactive	–	inactive	–	inactive	inactive	–	–	–	–	–	1.1%
C=CCNc1nc(NCC=C)nc(N2CCN(C(c3ccc(F)cc3)c3ccc(F)cc3)CC2)n1	–	2.98 µM (active)	–	–	inactive	inactive	inactive	inactive	inactive	inactive	inactive	–	inactive	inactive	13.3 µM (active)	–	–	–	inactive	–
CCCCC1C(=O)N(c2ccccc2)N(c2ccc(O)cc2)C1=O (stereo unspecified)	inactive	–	–	–	inactive	–	–	–	–	26.6 µM (active)	inactive	3.76 µM (active)	–	29.8 µM (active)	11.9 µM (active)	–	inactive	inactive	–	–
CCCC1C(CC)=CC(CC)=CN1c1ccccc1 (stereo unspecified)	–	27.3 µM (active)	–	–	inactive	inactive	–	–	–	inactive	inactive	inactive	inactive	inactive	24.3 µM (active)	20 µM (active)	–	–	inactive	–
